Assay results reported in PubChem BioAssay (NCATS).
Results filed as inconclusive are left out. Where a call stands in place of a potency, no number is given. Activity calls are given as the source filed them. The call rests on the fitted dose curve; in most records, active means well fitted cell-killing curve with a large enough effect; inconclusive means small, poorly fitted or top-dose-only effect; inactive means no such curve, though single readings can be large or run the other way.

Test: qHTS of pediatric cancer cell lines to identify multiple opportunities for drug repurposing: Primary screen for NB1643 cells (AID 1347099); further: nearly all actives have a fitted effect of over 50% in size
Settings: NB1643 neuroblastoma viability, CellTiter-Glo luminescence, 48 h; series mostly up to 46 µM
Outline: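 Plated cells (500-1,000 per well, growth media) were allowed to settle for 5 hours, treated with compound dilutions for 48 hours, then lysed with CellTiter-Glo for 15 min at room temperature before luminescence reading.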

Row | SMILES | Potency
1 | O=C(O)Cn1cnnn1 | inactive
2 | COc1cc(OC)nc(O[C@H](C(=O)O)C(OC)(c2ccccc2)c2ccccc2)n1 | inactive
3 | CCCCCCCCCCCCCCCCCCN(C)C | inactive
4 | C=C(C)C(=O)OCC(O)CO (stereo not given) | inactive
5 | CNC(=O)c1c(I)c(NC(C)=O)c(I)c(C(=O)O)c1I | inactive
6 | Cc1nc([N+](=O)[O-])cn1-c1ccc([N+](=O)[O-])cc1 | inactive
7 | O=C(CCCCCCCCC#CI)Oc1ccccc1 | inactive
8 | C=CC[N+]1([C@H]2C[C@H]3[C@@H]4CC[C@H]5C[C@H](OC(C)=O)[C@@H](N6CCCCC6)C[C@]5(C)[C@H]4CC[C@]3(C)[C@H]2OC(=O)CC)CCCCC1 | inactive
9 | CO/N=C(/C(=O)N[C@@H]1C(=O)N2C(C(=O)[O-])=C(C[n+]3ccn4ncccc43)CS[C@H]12)c1nsc(N)n1 | inactive
10 | C/C(=N\O)[C@@H](C)NCC(C)(C)CN[C@H](C)/C(C)=N/O | inactive
11 | CNC[C@H](O)[C@@H](O)[C@H](O)[C@H](O)CO | inactive
12 | COc1ccc(CCC(C)=O)cc1 | inactive
13 | Cc1ccccc1C(=O)N1CC/C(=N\OS(=O)(=O)O)c2ccc(Cl)cc21 | inactive
14 | CCn1ccc(NS(=O)(=O)c2ccc(N)cc2)nc1=O | inactive
15 | O=C(O)/C=C(\CC(=O)O)C(=O)O | inactive
16 | [O-][n+]1cccc(/C(Cl)=N/OC[C@@H](O)CN2CCCCC2)c1 | inactive
17 | CC1CC(=O)NN=C1c1ccc(NCC(C)(C)NCC(O)COc2cc(Cl)ccc2C#N)cc1 (stereo not given) | inactive

Test: qHTS of pediatric cancer cell lines to identify multiple opportunities for drug repurposing: Primary screen for LAN-5 cells (AID 1347100)
Settings: LAN-5 neuroblastoma viability, CellTiter-Glo luminescence, 48 h; series mostly up to 46 µM
Outline: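 Cells (500-1,000/well) in growth media were settled 5 h at 37 degrees C, then given compounds for 48 h. Viability was read as CellTiter-Glo luminescence. Primary runs used MIPE at 11 points (0.78 nM-46 µM) and NPC at 8 points (0.59 nM-46 µM); follow-ups used 11 points.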

Row | SMILES | Potency
18 | Cn1c(=O)c2c(ncn2CC(=O)O)n(C)c1=O | inactive
19 | O=[N+]([O-])c1nccn1CO[C@@H](CO)[C@H](O)CO | inactive
20 | CC(=O)OCC(=O)Nc1cc(C#N)cc(NC(=O)COC(C)=O)c1Cl | inactive
21 | CC1(C)O[C@@H]2C[C@H]3[C@@H]4C[C@H](F)C5=CC(=O)C=C[C@]5(C)[C@@]4(F)[C@@H](O)C[C@]3(C)[C@]2(C(=O)CO)O1 | inactive
22 | CCCC(=O)Nc1ccc(O)c(C(C)=O)c1 | inactive
23 | O=[N+]([O-])c1cncn1CCN1CCOCC1 | inactive
24 | CCOc1ncc(F)c(=O)[nH]1 | inactive
25 | CCc1cc(S(=O)(=O)O)c2cc(C(C)C)cccc1-2 | inactive
26 | Cc1ccccc1N1CCN(CCc2nnc3n2CCCC3)CC1 | inactive
27 | CN1C(=O)c2ccccc2C1=O | inactive
28 | Nc1nnnn1-c1ccccc1 | inactive
29 | CCOC(=O)c1ccc(NC(=O)CN2CCCCC2)cc1 | inactive
30 | Brc1ccccc1-c1ccccc1 | inactive
31 | CCNC(=O)NCCCOc1cccc(CN2CCCCC2)c1 | inactive
32 | CO/N=C(/C(=O)N[C@@H]1C(=O)N2C(C(=O)OCOC(=O)C(C)(C)C)=C(C)CS[C@H]12)c1csc(N)n1 | inactive
33 | Cc1c(N)cccc1C(F)(F)F | inactive
34 | OC[C@]1(O)OC[C@@H](O)[C@H](O)[C@@H]1O | inactive
35 | COC(=O)c1cc(Cl)ccc1OC | inactive
36 | CCCc1ncc(C(=O)O)s1 | inactive

Row | SMILES | Potency
37 | CCOc1ccc(NS(=O)(=O)c2ccc(N)cc2)nn1 | inactive
38 | CCCc1c2oc(C(=O)O)cc(=O)c2cc2c(=O)cc(C(=O)O)n(CC)c12 | inactive
39 | O=C(O)Cn1cnnn1 | inactive
40 | COc1cc(OC)nc(O[C@H](C(=O)O)C(OC)(c2ccccc2)c2ccccc2)n1 | inactive
41 | CCCCCCCCCCCCCCCCCCN(C)C | inactive
42 | C=C(C)C(=O)OCC(O)CO (stereo not given) | inactive
43 | CNC(=O)c1c(I)c(NC(C)=O)c(I)c(C(=O)O)c1I | inactive
44 | Cc1nc([N+](=O)[O-])cn1-c1ccc([N+](=O)[O-])cc1 | inactive
45 | O=C(CCCCCCCCC#CI)Oc1ccccc1 | inactive
46 | C=CC[N+]1([C@H]2C[C@H]3[C@@H]4CC[C@H]5C[C@H](OC(C)=O)[C@@H](N6CCCCC6)C[C@]5(C)[C@H]4CC[C@]3(C)[C@H]2OC(=O)CC)CCCCC1 | inactive
47 | CO/N=C(/C(=O)N[C@@H]1C(=O)N2C(C(=O)[O-])=C(C[n+]3ccn4ncccc43)CS[C@H]12)c1nsc(N)n1 | inactive
48 | C/C(=N\O)[C@@H](C)NCC(C)(C)CN[C@H](C)/C(C)=N/O | inactive
49 | CNC[C@H](O)[C@@H](O)[C@H](O)[C@H](O)CO | inactive
50 | COc1ccc(CCC(C)=O)cc1 | inactive
51 | Cc1ccccc1C(=O)N1CC/C(=N\OS(=O)(=O)O)c2ccc(Cl)cc21 | inactive
52 | CCn1ccc(NS(=O)(=O)c2ccc(N)cc2)nc1=O | inactive
53 | O=C(O)/C=C(\CC(=O)O)C(=O)O | inactive
54 | [O-][n+]1cccc(/C(Cl)=N/OC[C@@H](O)CN2CCCCC2)c1 | inactive
55 | CC1CC(=O)NN=C1c1ccc(NCC(C)(C)NCC(O)COc2cc(Cl)ccc2C#N)cc1 (stereo not given) | inactive
